The source of these data is PubChem BioAssay (EPA / NIEHS).

Inconclusive results are not listed. Calls of active or inactive are those of the source. The calls were made as follows: active = hit-call score of the fitted dose curve at least 0.9, where 1 is the maximum; inconclusive = response in the unintended direction; inactive = score below 0.9.

Chain of Estrogen-related receptor gamma (Homo sapiens) (P62508 whole entry, looked up): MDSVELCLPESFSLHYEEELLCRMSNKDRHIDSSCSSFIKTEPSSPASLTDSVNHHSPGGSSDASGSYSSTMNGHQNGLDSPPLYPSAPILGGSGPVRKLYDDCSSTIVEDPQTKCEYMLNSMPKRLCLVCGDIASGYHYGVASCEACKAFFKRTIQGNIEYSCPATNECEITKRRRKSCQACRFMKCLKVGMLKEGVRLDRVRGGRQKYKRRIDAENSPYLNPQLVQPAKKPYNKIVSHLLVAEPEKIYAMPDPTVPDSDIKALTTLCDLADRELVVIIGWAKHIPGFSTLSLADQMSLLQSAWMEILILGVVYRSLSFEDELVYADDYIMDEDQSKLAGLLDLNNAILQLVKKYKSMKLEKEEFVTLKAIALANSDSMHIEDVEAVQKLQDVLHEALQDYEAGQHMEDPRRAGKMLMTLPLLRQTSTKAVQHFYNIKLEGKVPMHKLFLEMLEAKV

This test has as its target Estrogen-related receptor gamma (Homo sapiens) (UniProt P62508). Put plainly: ATG_ERRg_TRANS: Attagene TRANS-FACTORIAL HepG2 Assay for human Estrogen-Related Receptor gamma (ERRg) (AID 2282977).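 Also: hits increase reporter signal over DMSO so potencies reflect activators.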 Conditions: HepG2 Attagene TRANS reporter, ERRg transactivation. As for the experimental part: ATG_TRANS is a cell-based, multiplexed-readout assay that uses HepG2, a human liver cell line, with measurements taken at 24 hours after chemical dosing in a 24-well plate.ATG_ERRg_TRANS is one of 30 assay component(s) measured or calculated from the ATG_TRANS assay. It is designed to make measurements of mRNA induction, a form of inducible reporter, as detected with fluorescence intensity signals by Reverse transcription polymerase chain reaction (RT-PCR) and Capillary electrophoresis technology.Data from the assay component ATG_ERRg_TRANS was analyzed into 1 assay endpoint. This assay endpoint, ATG_ERRg_TRANS, was analyzed in the positive analysis fitting direction relative to DMSO as the negative control and baseline of activity. Using a type of inducible reporter, measures of mRNA for gain-of-signal activity can be used to understand the reporter gene at the transcription factor-level as they relate to the gene ESRRG. Furthermore, this assay endpoint can be referred to as a primary readout, because this assay has produced multiple assay endpoints where this one serves a reporter gene function. To generalize the intended target to other relatable targets, this assay endpoint is annotated to the nuclear receptor intended target family, where the subfamily is steroidal.
Human liver HepG2 cells are transiently transfected with multiple reporter transcription units (MRTUs) in 6-well plates using FuGene 6 reagent (Roche; 3 ml FuGene/1 mg DNA). The MRTU constructs are regulated by a cis-regulating element (promoter). […] A major difference between the CIS and TRANS system is that in CIS activities of endogenous TFs are measured, whereas the TRANS assay evaluates changes in activities of exogenous, chimeric NR-Gal4 proteins. […] At the end of 24 hour incubation, total RNA was isolated using TriZol reagent (Invitrogen). The isolated RNA is then reverse-transcribed using oligo(dT) primer and Mo-MLV reverse transcriptase (Invitrogen) with DNAse I (Ambion) treatment for 30 min. The one-tenth of the produced cDNA was amplified by PCR using Taq DNA polymerase (Invitrogen) and two reporter sequence-specific primers. The PCR products were fluorescently labeled by primer extension with 6-arboxyfluorescein (6-FAM) 5'-labeled reporter sequence-specific primer (2 min at 95 C, 20 s at 68 C and 10 min at 72 C) and these products were digested with 5U of HpaI (New England Biolabs) for 2h at 37 C. The fragments were purified using Qiaquick PCR columns (Qiagen), analyzed on an ABI 3130xL genetic analyzer (Applied Biosystems) with peak positions identified by using a set of X-rhodamine (ROX)-labeled MapMarker1000 molecular weight standards (BioVentures). The raw capillary electrophoresis data was processed using Attagraph software (Attagene).
Take `C/C=C(\C)C(=O)OCc1ccccc1`: the call was inactive.
As to `O=C(O)c1cccc(C(F)(F)F)c1`, the call was inactive.
With `O=C(COc1ccc(Cl)cc1)N1CCN(Cc2ccc3c(c2)OCO3)CC1` the entry was “inactive”.
With `CCCC/C=C\CCCCCCCCCC=O` the entry was “inactive”.
Consider `CCCCNC(=O)NS(=O)(=O)c1ccc(C)cc1`, for which the compound was classed as inactive.
Take `CCc1ccc(C=O)cc1`: the compound was called inactive.
The value for `C=O` was “inactive”; that for `Cc1ccc(C=O)s1` was “inactive”.
With `N#Cc1nc(Cl)c(Cl)c(Cl)c1Cl` the entry was “inactive”; with `CN(C)CCOCCN(C)C`, “inactive”; with `CCCC(=O)c1cc(O)c(O)cc1O`, “inactive”.
For `CCN(CC)CCOC(=O)c1ccc(N)cc1`, the compound was called inactive.
With `CCCCCCCCC=O` the entry was “inactive”; with `COc1cc(C=O)ccc1OC(=O)C(C)C`, “inactive”.
With `NC(=O)c1ccccc1Cl` the entry was “inactive”.
The value for `CCn1c2ccccc2c2cc(N)ccc21` was “inactive”; that for `CC(=O)Nc1ccc(C)cc1C` was “inactive”; that for `O=C(O)CN(CCN(CC(=O)O)CC(=O)O)CCN(CC(=O)O)CC(=O)O` was “inactive”.
Turning to `CCOC(=O)c1ccccc1OC`, the outcome was inactive.
As to `NCCCCCCN`, the compound was classed as inactive.
For the compound `NC(=O)Nc1ccc(Cl)cc1`, the result was inactive.
As to `CCCOCC(C)O` (stereo not given), the call was inactive.
With `C=CC(C)(CCC=C(C)C)OC=O` (stereo not given) the entry was “inactive”; with `Nc1cc(Cl)c(O)c(Cl)c1`, “inactive”.
With `COc1ccc(Nc2ccccc2)c(C)c1` the entry was “inactive”; with `CCCCCCC#CC(=O)OC`, “inactive”.
For the compound `Nc1ccc(F)c([N+](=O)[O-])c1`, the result was inactive.
With `OCCOc1cccc(OCCO)c1` the entry was “inactive”; with `CCCC(C)C=O` (stereo not given), “inactive”; with `CC[C@]12CCCN3CCc4c(n(c5ccccc45)[C@@](O)(C(=O)OC)C1)[C@@H]32`, “inactive”.
With `CCCCCCCCCCCCCC(=O)O` the entry was “inactive”; with `Nc1cc([N+](=O)[O-])ccc1O`, “inactive”.
The value for `COc1ccc(Cl)cc1C` was “inactive”.
Consider `O=Nc1ccc(Nc2ccccc2)cc1`, for which the outcome was inactive.
With `COCCCOc1ccnc(CS(=O)c2nc3ccccc3[nH]2)c1C` (stereo not given) the entry was “inactive”; with `COCCOCCOCCOCCOCCO`, “inactive”.
With `NNc1nc(-c2ccc(N)cc2)cs1`, the compound was called inactive.
As to `CC(C)c1cccc(O)c1`, the compound was classed as inactive.
Regarding `CCN(CC)c1ccc(C(=C2C=CC(=[N+](CC)CC)C=C2)c2ccc(S(=O)(=O)O)cc2S(=O)(=O)[O-])cc1`, the compound was classed as inactive.
Consider `O=C1OC2(c3cc(Br)c(O)c(Br)c3Oc3c2cc(Br)c(O)c3Br)c2c(Cl)c(Cl)c(Cl)c(Cl)c21`, for which the outcome was inactive.
